Experimental data from PubChem BioAssay AID1851 (National Center for Advancing Translational Sciences (NCATS), 2009).
The campaign covered roughly 16,000 compounds. About 4,000 (25%) were called active. Inconclusive results (about 26%) are left out. Only a sample is shown. A number with no mark means an inactive call. Calls come from the whole dose curve; as a rule, active = well fitted curve in the direction sought with a large enough effect; inconclusive = small, poorly fitted or top-dose-only effect, or effect the other way; inactive = no such curve, though single readings can be large or run the other way.

The compounds below were run against Cytochrome P450 2C9 (Homo sapiens) (UniProt P11712) (assay: Cytochrome panel assay with activity outcomes). Conditions: recombinant CYP, pro-luciferin dealkylation, luminescence, p450-cyp2c9; series mostly up to 57.1 µM; activity, negative = inhibition: at the top concentration.
Cytochrome P450 2C9 (Homo sapiens), sequence (P11712 whole entry, looked up): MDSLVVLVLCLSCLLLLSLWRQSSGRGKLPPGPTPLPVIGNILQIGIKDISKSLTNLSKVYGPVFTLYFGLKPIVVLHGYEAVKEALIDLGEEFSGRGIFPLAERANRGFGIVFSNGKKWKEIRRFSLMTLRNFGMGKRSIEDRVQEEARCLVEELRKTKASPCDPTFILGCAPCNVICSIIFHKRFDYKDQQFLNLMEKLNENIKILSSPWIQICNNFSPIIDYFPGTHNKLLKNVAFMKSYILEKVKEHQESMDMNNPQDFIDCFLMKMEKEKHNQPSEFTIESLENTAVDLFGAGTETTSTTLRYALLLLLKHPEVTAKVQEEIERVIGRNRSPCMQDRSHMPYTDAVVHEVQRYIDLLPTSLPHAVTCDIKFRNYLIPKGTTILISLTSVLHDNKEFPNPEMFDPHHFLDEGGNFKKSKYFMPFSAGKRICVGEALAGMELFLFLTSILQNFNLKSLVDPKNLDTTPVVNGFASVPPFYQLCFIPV
% is set by controls: 0 for no effect and ±100 for the full control effect.

Row | SMILES | activity, negative = inhibition | AC50
1 | Oc1c(CN2CCN(c3ccccc3)CC2)cc(Br)c2cccnc12 | 7.75% [at 11.4 µM] | –
2 | OC[C@@H]1NC[C@@H](O)[C@@H](O)[C@H]1O | -12.5% | –
3 | NC(=O)c1csc(-c2ccc(CO)o2)n1 | 6.84% [at 11.4 µM] | –
4 | Nc1c(S(=O)(=O)O)cc(Nc2cccc(S(N)(=O)=O)c2)c2c1C(=O)c1ccccc1C2=O | – | 3.16 µM (active)
5 | CSc1cccc(NC(=O)OC2CCCCCCCCCCC2)c1 | -17.7% [at 11.4 µM] | –
6 | O=c1ccnc(SCc2ccc(Cl)cc2)[nH]1 | -29.9% [at 11.4 µM] | –
7 | Nc1c2c(=O)oc(-c3ccccc3)cc2nn1-c1ccccc1 | – | 10 µM (active)
8 | COc1ccc2c(=O)cc(-c3ccncc3)oc2c1OC | -7.78% [at 11.4 µM] | –
9 | CC(=O)Nc1ccc(-c2cc(C(=O)O)c3cc4ccccc4cc3n2)cc1 | 4.42% [at 11.4 µM] | –
10 | Cc1noc(C)c1-c1cncnc1NC1CC1 | 4.67% [at 2.29 µM] | –
11 | Cc1[nH]n(-c2ccc(S(=O)(=O)O)cc2)c(=O)c1N=Nc1ccccc1 | 21.2% [at 11.4 µM] | –
12 | Clc1ccccc1-c1nc(NC2CCNCC2)c2ccccc2n1 | 2.89% [at 2.29 µM] | –
13 | O=C1CC(c2ccccc2)Cc2nc(N3CCc4ccccc4C3)ncc21 (configuration not stated) | – | 4.47 µM (active)
14 | CCOc1[nH]n(-c2ccccc2)c(=O)c1C=Nc1ccc(Cl)cc1 | -81.7% | –
15 | Cc1ccc(C(=O)C2CCNCC2)cc1 | -7.02% | –
16 | CC(C)(C)c1ccc(O)c(CN(Cc2cc(C(C)(C)C)ccc2O)C2CCCCC2)c1 | -4.75% [at 11.4 µM] | –
17 | O=C(O)CC/C=C\C[C@@H]1CO[C@H](c2ccccc2Cl)O[C@@H]1c1ccccc1O | -16.7% | –
18 | COc1ccc(O[C@H]2C=C[C@@H](c3ccccc3)O[C@@H]2CON=C(C)C)cc1 | 11.9% [at 11.4 µM] | –
19 | BrC(c1cccc2ccccc12)c1cccc2ccccc12 | – | 3.16 µM (active)
20 | O=C(Nc1ccc(C(=O)Nc2ccc(C(=O)Nc3ccc(S(=O)(=O)O)c4cc(S(=O)(=O)O)cc(S(=O)(=O)O)c34)cc2)cc1)Nc1ccc(C(=O)Nc2ccc(C(=O)Nc3ccc(S(=O)(=O)O)c4cc(S(=O)(=O)O)cc(S(=O)(=O)O)c34)cc2)cc1 | -1.99% | –
21 | FC(F)(F)c1nnc2c(Sc3ccc(Cl)cc3)nc3ccccc3n12 | -15.9% | –
22 | CCOC(=O)COc1cc(OCC(=O)OCC)c2c(=O)cc(-c3ccccc3)oc2c1 | – | 8.91 µM (active)
23 | O=C(Oc1ccccc1)N1CCC2(CC1)CN(c1ccccc1)C2 | – | inactive
24 | Cn1cccc1C(=O)N1CCC2(CCCN(Cc3ccccc3)C2)CC1 | – | inactive

Row | SMILES | activity, negative = inhibition | AC50
25 | Fc1ccc(Nc2ncncc2-c2ccccc2C(F)(F)F)cc1 | -4.04% [at 2.29 µM] | –
26 | CC(C)(C)NC(=O)C(c1ccccn1)N(C(=O)C1CSC(=O)C1)c1ccc(F)cc1 (configuration not stated) | -13.1% | –
27 | Cn1c(OCc2ccc3c(c2)OCO3)nc2c1c(=O)n(Cc1ccc(Cl)c(Cl)c1)c(=O)n2C | – | 2.51 µM (active)
28 | N[C@H](C(=O)O)[C@@H]1[C@@H](C(=O)O)C1(F)F | -13.7% | –
29 | CCOC(=O)c1c2ccc(OCC(=O)N/N=C/c3ccc(Cl)cc3)cc2n2ccccc12 | – | 6.31 µM (active)
30 | COc1cccc(Cn2c(=O)c(CCc3ccccc3)nc3cnc(N4CCN(C)CC4)nc32)c1 | – | 25.1 µM (active)
31 | COc1ccc2[nH]cc(CCNc3ncncc3-c3cccc(NS(C)(=O)=O)c3)c2c1 | – | 0.398 µM (active)
32 | CCc1nnc(NC(=O)C2Cc3ccccc3CN2S(=O)(=O)c2ccc(C)cc2)s1 (configuration not stated) | – | 3.98 µM (active)
33 | O=C(Nc1ccccc1C(=O)NCCc1ccccc1)c1ccco1 | – | 2.82 µM (active)
34 | CSCC[C@@H]1NC(=O)C/C=C\[C@@H](C)COC(=O)[C@H](C)COC1=O | -7.38% [at 11.4 µM] | –
35 | O=c1cnc2cnc(N3CCNCC3)nc2n1Cc1cccs1 | 13.9% | –
36 | CC(C)c1cc(CN(C)C)c(O)c(C(C)(C)C)c1 | 1.03% [at 11.4 µM] | –
37 | CCCOc1ccc(C(=O)NNC(=S)NC(=O)c2cc(-c3ccccc3)nc3ccccc23)cc1 | – | 2.51 µM (active)
38 | CCCC(=O)N1c2ccccc2C(N(C(C)=O)c2ccccc2)CC1C (configuration not stated) | – | 3.98 µM (active)
39 | O=C(Nc1ccccc1)N1CC2(CCN(C(=O)c3ccco3)CC2)C1 | 8.02% | –
40 | Nc1ccc(CCNc2ncnc3c2ncn3[C@@H]2O[C@@H](CO)[C@H](O)[C@@H]2O)cc1 | -10.3% | –
41 | CC1CN(C2CCN(C(=O)c3cccc(Cl)c3)CC2)CC(C)O1 (configuration not stated) | -23.4% | –
42 | CN1CCN(c2ncncc2-c2ccccc2C(F)(F)F)CC1 | 10.5% [at 2.29 µM] | –
43 | CCCCCn1c(CN2CCN(c3cc(Cl)ccc3C)CC2)nc2c1c(=O)[nH]c(=O)n2C | – | 3.55 µM (active)
44 | CS(=O)(=O)N1CCC2(CCCN(C(=O)Nc3cccc(F)c3)C2)CC1 | -5.65% | –
45 | CC(C)=CCC/C(C)=C/CO/N=C1/[C@H]2O[C@@H]2[C@@H](O)[C@H]2[C@H]1CCn1c(=O)n(Cc3cc4c(cc3Cl)OCO4)c(=O)n12 | -2.9% [at 11.4 µM] | –
46 | CC(=O)C1=C(NC(=O)c2ccc(F)cc2)CC2C1C2(C)C (configuration not stated) | – | 3.55 µM (active)
47 | CS(=O)(=O)c1ccc([C@H](O)[C@H](CO)NC(=O)C(Cl)Cl)cc1 | 12.9% [at 25.6 µM] | –
